Laboratory results from PubChem BioAssay AID1345085 (National Center for Advancing Translational Sciences (NCATS), 2018).
Results filed as inconclusive are left out. Unmarked numbers belong to inactive results. The source made the active and inactive calls. Calls follow the shape of the dose curve; as a rule, active = well fitted cell-killing curve with a large enough effect; inconclusive = small, poorly fitted or top-dose-only effect, or effect the other way; inactive = no such curve, though single readings can be large or run the other way.

Tested on: C33A
Experiment: Confirmatory qHTS for gynecologic anti-cancer compounds from libraries of approved drugs and bioactive compounds; also: nearly all actives have a fitted effect of over 55% in size
Conditions: gynecologic cancer cell panel viability, ATPlite luminescence, 48 h; series mostly up to 57.6 µM
Method in brief: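 Cells (1,000/well) plated 16 h, then exposed 48 h at 37 °C to 11 concentrations (1:3) from 57.5 uM to 0.977 nM. Viability by ATPlite luminescence after 15 min; IC50 derived, with HEK 293T used for selectivity index.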
% is scaled to controls: 0 for no effect and ±100 for the full control effect; potency is read from the fitted curve at half-maximal effect.

| Compound | Potency | activity change, negative = viability loss |
| --- | --- | --- |
| Cc1ccc(C(=O)Nc2ccc(Oc3cc4cnn(C)c4cc3-c3cn[nH]c3)c(F)c2)c(=O)n1-c1ccc(F)cc1 | inactive | – |
| CCCCc1nc2cc(/C=C/C(=O)NO)ccc2n1CCN(CC)CC | 1.53 µM (active) | – |
| CC[C@H](Nc1ncnc2nc[nH]c12)c1nc2cccc(F)c2c(=O)n1-c1ccccc1 | – | -0.528% [at 10.7 µM] |
| Cc1ccc(C(=O)N(CCCN)C(c2oc3cc(Cl)ccc3c(=O)c2Cc2ccccc2)C(C)C)cc1 (configuration not stated) | 0.769 µM (active) | – |
| Nc1ccccc1NC(=O)c1ccc(CNc2nccc(-c3cccnc3)n2)cc1 | 3.06 µM (active) | – |
| CO[C@@]12[C@H](COC(N)=O)C3=C(C(=O)C(C)=C(N)C3=O)N1C[C@@H]1N[C@@H]12 | inactive | – |
| O=C1c2c(O)ccc(O)c2C(=O)c2c(NCCNCCO)ccc(NCCNCCO)c21 | 0.306 µM (active) | – |
| O=C(Nc1cn[nH]c1-c1nc2ccc(CN3CCOCC3)cc2[nH]1)NC1CC1 | 13.7 µM (active) | – |
| Cc1cc(CN2CCN(c3c(Br)cnc4nc(-c5ccc(N6CCN(C)CC6)cc5)[nH]c34)CC2)no1 | 24.3 µM (active) | – |
| O=C(NOCC1CC1)c1ccc(F)c(F)c1Nc1ccc(I)cc1Cl | inactive | – |
| Cc1ccc(C(=O)Nc2ccc(CN3CCN(C)CC3)c(C(F)(F)F)c2)cc1C#Cc1cnc2cccnn12 | 19.3 µM (active) | – |
| Cn1cnc2c(F)c(Nc3ccc(Br)cc3F)c(C(=O)NOCCO)cc21 | inactive | – |
| NS(=O)(=O)c1ccc(Nc2nc(OCC3CCCCC3)c3[nH]cnc3n2)cc1 | inactive | – |
| Cc1[nH]c2ccccc2c1CCNCc1ccc(/C=C/C(=O)NO)cc1 | 0.243 µM (active) | – |
| CN(C)CC/C=C1\c2ccccc2COc2ccccc21 | inactive | – |
| Cc1ccc(C(=O)Nc2ccc(CN3CCN(C)CC3)c(C(F)(F)F)c2)cc1C#Cc1cnc2[nH]ncc2c1 | 17.2 µM (active) | – |
| COC(C(=O)N1Cc2[nH]nc(NC(=O)c3ccc(N4CCN(C)CC4)cc3)c2C1)c1ccccc1 (configuration not stated) | inactive | – |
